We go through twelve compounds from PubChem BioAssay (NCI).

Compounds without any hit were thinned out: in the full panel of roughly 83,000, 20% have a hit.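 Method: cells in 96-well plates; compound added at one concentration; 48 h incubation; percent growth measured; values under 10 scored active.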 Unmarked numbers belong to inactive results. Activity calls are given as the source filed them.

The experiment deals with NCI-H522 lung. Put plainly: NCI-60 one-dose screen, 48 h (100 = growth as untreated, 0 = no growth, -100 = all killed). The following applies: 10 µM unless noted.
As to `O=C(CSc1nc2sc3c(c2c(=O)n1-c1ccccc1)CCCCC3)N/N=C/c1cccc([N+](=O)[O-])c1`, the growth was 53.5%.

As to `O=C(Nc1cccc(Cl)c1)Nc1cccc(Cn2c(=O)[nH]c3ccc(Oc4ncccn4)cc3c2=O)c1`, the growth is 25.6%.

As for `CCOC(=O)Cc1cnc(N/N=C(\C)c2cc3ccccc3o2)s1`, the growth was 42%.

For `COC1/C=C/OC2(C)Oc3c(C)c(O)c4c(O)c(c(/C=N/Nc5ccc([N+](=O)[O-])cc5[N+](=O)[O-])c(O)c4c3C2=O)NC(=O)C(C)=C/C=C/C(C)C(O)C(C)C(O)C(C)C(OC(C)=O)C1C` (configuration not stated), the growth was -42.5% (active).

Regarding `COC(=O)CC[C@@H]1O[C@@H](c2cccc(C(F)(F)F)c2)[C@@H](O)[C@H]1O`, the growth is 98.6%.

For `COc1ccc(/C=N/NC(=O)c2ccc(-n3cc(-c4ccccc4)nn3)cc2)cc1OC`, the growth is 99.6%.

Consider `COC(=O)c1c2c(c(C)[n+]([O-])c1C)C(=O)C(NCc1cccc(OC)c1)=CC2=O`, for which the growth was 10.8%.

Take `Nc1n[nH]c2cccc(C#Cc3cccc(C(=O)Nc4cc(C(F)(F)F)cc(C(F)(F)F)c4)c3)c12`: the growth is 35.1%.

Turning to `OB1OCc2cc(/C=C/c3cccc(C(F)(F)F)c3)ccc21`, the growth is 3.78% (active).

As for `CNC(=O)c1[nH]cc(-c2ccc(OC)cc2)c1-c1cc(OC)c2c(c1OC)OCO2`, the growth is 101%.

Turning to `COc1ccc(-c2cc(-c3ccc(Cl)cc3)c(C#N)c(=O)n2Cc2ccc(C(=O)Nc3ccccc3N)cc2)cc1`, the growth is 53.9%.

On to `CC1CCc2c(C(=O)Nc3ncc(Cc4cccc([N+](=O)[O-])c4)s3)csc2C1` (configuration not stated), for which the growth was 2.96% (active).
